D2 ag-1 – Beta-Arrestin HTS for Positive Allosteric Modulators of the Human D2 Dopamine Receptor: Agonists; actives 0.084% (n = 360,000); activation, % (test concentration not listed); D(2) dopamine receptor (Homo sapiens), P14416; DiscoveRx PathHunter D2 beta-arrestin, luminescence, 90 min; 100% = 57 uM dopamine signal; AID 624465, 2012; in the data active = activation above about 40%; inconclusive = between about 15% and that limit
Target sequence (P14416 whole entry, looked up): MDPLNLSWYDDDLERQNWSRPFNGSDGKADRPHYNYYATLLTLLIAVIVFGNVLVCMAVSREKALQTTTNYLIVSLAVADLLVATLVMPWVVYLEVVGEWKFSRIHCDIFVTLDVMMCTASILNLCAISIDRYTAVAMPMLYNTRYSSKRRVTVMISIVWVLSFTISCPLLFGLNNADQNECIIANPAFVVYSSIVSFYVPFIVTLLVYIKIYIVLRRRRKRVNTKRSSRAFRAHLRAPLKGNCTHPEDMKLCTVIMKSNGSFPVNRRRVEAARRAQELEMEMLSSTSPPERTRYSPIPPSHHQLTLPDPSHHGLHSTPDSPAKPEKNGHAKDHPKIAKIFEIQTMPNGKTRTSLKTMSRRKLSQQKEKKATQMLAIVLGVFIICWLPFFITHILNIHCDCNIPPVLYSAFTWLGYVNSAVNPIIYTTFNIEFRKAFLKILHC
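Agonist mode: compounds alone added to overnight-plated D2 PathHunter cells for 90 min at 37 C, with 57 uM final dopamine (EC100) defining full response. Beta-arrestin recruitment detected by chemiluminescent reagent, read after 1 h at ambient temperature.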
D2 antag – HTS Assay for Allosteric Antagonists of the Human D2 Dopamine Receptor: Primary Screen for Antagonists; D(2) dopamine receptor (Homo sapiens), P14416; HEK293 TREx D2 cells, calcium flux, dopamine EC80; inhibition, % at 10 µM; actives 2% (n = 340,000); AID 485344, 2010; in the data active = inhibition above about 30%; inactive = below that, where a call was filed
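Cells plated overnight at 30 C with tetracycline; no-wash calcium dye, 30–90 min RT; 10 s baseline; compound pinned; 180 s read; EC80 dopamine added; another 180 s read.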
D2 PAM-1 – Beta-Arrestin HTS for Positive Allosteric Modulators of the Human D2 Dopamine Receptor: Potentiators; D(2) dopamine receptor (Homo sapiens), P14416; DiscoveRx D2 beta-arrestin cells, luminescence, 90 min; 100% = 57 uM dopamine signal; potentiation, % (no concentration beside the values); actives 0.23% (n = 360,000); in the data active = potentiation above about 50%; inconclusive = mostly about 30% to 49%
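D2 cells co-treated with compound plus 50 nM dopamine (EC20) for 90 min at 37 deg C to detect potentiation. Beta-arrestin recruitment was read as enzyme-fragment luminescence after 1 h at ambient temperature. Full response was set by 57 uM dopamine.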
D2 ag-2 – HTS Assay for Allosteric Agonists of the Human D2 Dopamine Receptor: Primary Screen for Agonists; activation, % at 2 µM; actives 0.53% (n = 340,000); HEK293 T-REx D2 cells, calcium flux agonist mode; D(2) dopamine receptor (Homo sapiens), P14416;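 active = activation over 3 SD above normal in the single-dose calcium agonist read, cut at about 30% in these data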
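HEK293 Trex D2 cells, tetracycline-induced, o/n 30 C 5% CO2; no-wash Ca dye, RT 30–90 min; 10-cycle baseline, 23 nl cpd added, kinetic Ca read 180 s; agonist hits = positive Ca response.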
D2 PAM-2 – HTS Assay for Positive Allosteric Modulators of the Human D2 Dopamine Receptor: Primary Screen for Potentiators | AID 485347, 2010 | potentiation, % at 10 µM | HEK293 T-REx D2, calcium flux, EC20 dopamine potentiation | actives 0.34% (n = 340,000) | D(2) dopamine receptor (Homo sapiens), P14416;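 active = potentiation over 3 SD above the plate norm, cut at about 30% in these data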
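Calcium flux readout, no-wash dye, 1 read/s. Inducible HEK293 Trex D2 line, overnight 30 C. Compound alone 180 s (agonist flags), then EC20 dopamine, another 180 s to score potentiation.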
Of the large screens only hits and unclear results are named; the others gave an inactive call; ! = not confirmed by another sample. This is a sample that favours compounds with a hit; in the whole collection about 2.4% have one here.

O=C(NNc1ncnc2c1cnn2-c1ccccc1)c1cccc(Cl)c1	none (no result: D2 ag-1, D2 antag, D2 PAM-1)
CCN(CC)C(=O)C(C)OC(=O)c1ccc(O)cc1 (stereo not given)	D2 antag 30
COc1ccc(C(=O)c2oc3ccccc3c2NC(=O)COc2cccc(C)c2C)cc1	none (no result: D2 ag-1, D2 antag, D2 PAM-1)
CC(=O)c1ccc(NC(=O)C2(c3ccccc3)CCOCC2)cc1	none
CC(C)NS(=O)(=O)c1ccc(NC(=O)NC2CCCCC2)cc1	none
Cc1ccc([N+](=O)[O-])cc1NC(=O)C1CCCC1	none
COc1ccc(N2CCN(c3oc(-c4ccccc4C)nc3S(=O)(=O)c3ccccc3)CC2)cc1	none (no result: D2 ag-1, D2 antag, D2 PAM-1)
CCN(CC)CCNC(=O)C(=O)Nc1c2c(nn1-c1ccc(F)cc1)CSC2	none (no result: D2 ag-1, D2 antag, D2 PAM-1, D2 PAM-2)
Cc1cc(C(N)=O)c2ccccc2n1	D2 antag 49.8
O=C(NC1CCN(Cc2ccccc2)CC1)c1cncc(Br)c1	D2 antag 84.6
CCN1C(=O)/C(=C/c2ccc(OC)c(OC)c2)N=C1SCC(=O)NCc1ccco1	none
CCCS(=O)(=O)N1CCN(Cc2c[nH]c3ccccc23)CC1	none
Cn1c(CN2CCCC2)nc2cc(NC(=O)COc3ccc(Cl)cc3)ccc21	D2 antag 41
COc1c(Br)cc(Br)cc1/C=N/NC(=O)c1cccnc1	D2 antag 90.1
CCOC(=O)Cn1c(CN2CCN(c3cccc(Cl)c3)CC2)nc2c1c(=O)[nH]c(=O)n2C	D2 antag 30
CCCCC(=O)N(C)c1c(CC)nc2c(OCc3ccc(C(F)(F)F)cc3)cccn12	none (no result: D2 antag, D2 ag-2, D2 PAM-2)
COc1ccc(CN2CCC(n3nccc3NC(=O)c3ccc4c(c3)OCO4)CC2)cc1C	D2 antag 45
CCOC(=O)C1CCN(C(=O)CCc2nc3ccccc3[nH]2)CC1	D2 antag 61
O=C(NCCc1ccc(Cl)cc1)C1CCN(S(=O)(=O)c2cccs2)CC1	none
N#CCSCC(=O)Nc1ccc(Br)cc1	none
O=C(NCCc1ccccc1)c1ccc(CS(=O)(=O)c2ccc(Br)cc2)o1	none
Cc1[nH]c2ccc(C(=O)NCCCN3CCCCCC3)cc2c1C	D2 antag 61.7
CC1CC(C)CN(c2ccc(-n3cnnn3)cc2[N+](=O)[O-])C1 (stereo not given)	none
O=C(Nc1nc2ccccc2n1CCN1CCCCC1)C1CCCCC1	D2 antag 41.6
CC(CCc1ccccc1)NC(=O)c1ccc(C(=O)NC(C)CCc2ccccc2)cc1 (stereo not given)	none
COc1ccccc1CCNC(=O)Cn1ccc2cc(S(=O)(=O)N3CCC(C)CC3)ccc21	D2 PAM-2 34
Cc1cc(NC(=O)c2cccnc2)cc(-c2nc3cc(Cl)ccc3o2)c1O	none (no result: D2 ag-1, D2 antag, D2 PAM-1)
CC(C)c1ccc(NC(=S)NC2CCN(Cc3ccccc3)CC2)cc1	D2 antag 52
CCCCCn1c(NCc2ccc(OC)cc2)nc2ccccc21	none (no result: D2 ag-1, D2 antag, D2 PAM-1)
CN(CCNC(=O)C1CCC(=O)N(Cc2cccc(F)c2)C1)CCc1ccccc1 (stereo not given)	none
CCOc1cc(N2CCOCC2)c(OCC)cc1NC(=O)CSc1cccc[n+]1[O-]	D2 PAM-1 57 (no result: D2 antag, D2 ag-2, D2 PAM-2)
Cc1ccc2oc(C(=O)Nc3c(C(=O)c4ccc(C)c(F)c4)oc4ccccc34)cc(=O)c2c1	none (no result: D2 ag-1, D2 antag, D2 PAM-1)
Cc1ccc(OCC(O)CN2CCN(c3ccc(C)cc3)CC2)cc1 (stereo not given)	D2 antag 53
CCN(CC)c1ccc(NC(=O)c2cc(C)nc3c2c(C)nn3-c2ccc(C)cc2)c(C)c1	none (no result: D2 ag-1, D2 antag, D2 PAM-1)
CCOc1ccc(NC(=O)CN(C)Cc2cc(=O)n3c(-c4ccccc4)csc3n2)cc1OCC	D2 antag 41
OC(c1ccccc1)C1CN(Cc2ccccc2)CCC1(O)c1ccccc1 (stereo not given)	none
CC1OC(OC2C(OC3C(O[C@H]4CC[C@]5(C)C6C=C[C@]78OC[C@@]9(CC[C@@H](C)[C@H](C)C97)[C@H](O)C[C@@]8(C)[C@]6(C)CC[C@H]5C4(C)C)OC(C)C(O)C3O)OC(CO)C(O)C2O)C(O)C(O)C1O (stereo not given in full)	D2 antag 32, D2 ag-2 43 (no result: D2 ag-1, D2 PAM-1)
CCn1cnc2cc(NC(=O)c3ccc(C)cc3)ccc21	D2 antag 32
CCCC1(C(=O)OC)NC(c2cccc(F)c2)C2C(=O)N(CC)C(=O)C21 (stereo not given)	D2 antag 31
Cc1cc(S(=O)(=O)N2CC(=O)N(CCc3ccccc3)C(=O)C2)ccc1F	D2 PAM-2 31
Cc1nc2ccc(S(=O)(=O)N(C)CC(=O)Nc3ccc(Br)c(C)c3)cc2s1	none (no result: D2 ag-1, D2 antag, D2 PAM-1)
Cc1cc(-c2cc(C(=O)Nc3ccccc3)on2)nc(NCC2CC2)n1	none (no result: D2 antag, D2 ag-2, D2 PAM-2)
O=C(O)c1cccnc1Nc1cccc(C(F)(F)F)c1	D2 antag 56
Cc1ccc(C)c(NS(=O)(=O)c2cc3c(cc2Cl)NC(=O)CO3)c1	none (no result: D2 ag-1, D2 antag, D2 PAM-1)
COc1cc(/C=C2/CCC/C(=C\c3cc(O)c(OC)c(Cl)c3)C2=O)cc(Cl)c1O	D2 PAM-2 38
O=C(Nc1ccc2nc3n(c(=O)c2c1)CCCCC3)c1ccccc1[N+](=O)[O-]	D2 antag 30
COc1ccc(Nc2ncc(C(=O)Nc3cccc(OC)c3)c3ccccc23)cc1	none (no result: D2 ag-1, D2 antag, D2 PAM-1)
O=C(c1ccc2ncsc2c1)N1CCCCC1	none
COc1ccc([N+](=O)[O-])cc1NCc1cccnc1	none
O=S(=O)(Nc1cccc(S(=O)(=O)N2CCOCC2)c1)c1ccc2c(c1)OCCO2	none
CC(=O)c1ccc(NC(=O)[C@@H]2CCCN2C2=NS(=O)(=O)c3ccccc32)cc1	D2 antag 37
Cc1nc(C(F)(F)F)ccc1C(=O)N1CCCC(C(=O)O)CC1 (stereo not given)	none (no result: D2 antag, D2 ag-2, D2 PAM-2)
Cc1cc(-c2ccc(C)c(S(=O)(=O)NCCc3ccccc3)c2)on1	none (no result: D2 ag-1, D2 antag, D2 PAM-1)
Cc1cc(OCCN2CCCCC2)nc2ccccc12	D2 antag 31
Cc1oc(-c2ccc3c(c2)OCCO3)cc1C(=O)NC(Cc1ccccc1)C(=O)O (stereo not given)	none
CCCOc1ccc(N/C=C/C(=O)c2cc(OC)c(OC)c(OC)c2)cc1	D2 PAM-1 83
CC1CCN(C(=O)C(C)c2ccc([N+](=O)[O-])cc2)CC1 (stereo not given)	none

Source: PubChem BioAssay (National Center for Advancing Translational Sciences (NCATS))
